# Compounds with a hit are over-represented: about 2.9% of the library has one in this group of screens.
# MRP resist rev – compounds reversing MRP-mediated drug resistance; 85,000 compounds, 0.04% hits; differential viability (reversal), % at 10 µM; H69AR cells + 2 uM doxorubicin, CellTiter-Glo, 72 h; AID 602;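 active = viability drop by adding the cancer drug above about 55%, with treated viability meeting a 40% cutoff, limit read from the data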;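 also: viability without doxorubicin minus viability with 2 µM doxorubicin for each compound; larger differential means the compound sensitizes cells more to doxorubicin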
# MRP1 act – activates MRP-1 | AID 799 | viability increase, % at 10 µM | 140,000 compounds, 0.61% hits | H69AR cells + doxorubicin, viability rescue, CellTiter-Glo;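 active = viability gain under doxorubicin at or above a set limit, the compound median plus 3 SD, cut at about 4.7% in these data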;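 also: MRP-1 overexpressing cells given doxorubicin 25 µM after compound pretreatment; 18-22 h compound pretreatment then 72 h with doxorubicin before readout; 0% = doxorubicin-only wells and 100% = vehicle-treated cells without doxorubicin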
# ERa coact pot – ER-alpha (human) coactivator binding potentiation | TR-FRET ERalpha-LBD/SRC-Cy5 coactivator binding, 2 h; 100 = basal binding, no effect | P03372 | coactivator binding (% of control), % at 25.6 µM | 86,000 compounds, 1.3% hits; in the data active = activity above about 200%;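 also: binding measured in presence of low estradiol as agonist stimulus; 0% = peptide alone without receptor and 100% = receptor with peptide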
# ERb coact inh – ER-beta (human) coactivator binding inhibition; 86,000 compounds, 1.3% hits; TR-FRET ER-beta LBD / SRC1-Cy5 peptide binding; receptor agonist-loaded with 1 µM estradiol; Q92731; AID 633; inhibition, % at 25.6 µM;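 active = compounds whose percent inhibition of the receptor-coactivator binding signal exceeds about 50% in the single-dose screen, limit read from the data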;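 also: 0% = receptor plus peptide wells without compound and 100% = peptide-only wells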
# Target sequence (Q92731 whole entry, looked up, the tested form may be a part): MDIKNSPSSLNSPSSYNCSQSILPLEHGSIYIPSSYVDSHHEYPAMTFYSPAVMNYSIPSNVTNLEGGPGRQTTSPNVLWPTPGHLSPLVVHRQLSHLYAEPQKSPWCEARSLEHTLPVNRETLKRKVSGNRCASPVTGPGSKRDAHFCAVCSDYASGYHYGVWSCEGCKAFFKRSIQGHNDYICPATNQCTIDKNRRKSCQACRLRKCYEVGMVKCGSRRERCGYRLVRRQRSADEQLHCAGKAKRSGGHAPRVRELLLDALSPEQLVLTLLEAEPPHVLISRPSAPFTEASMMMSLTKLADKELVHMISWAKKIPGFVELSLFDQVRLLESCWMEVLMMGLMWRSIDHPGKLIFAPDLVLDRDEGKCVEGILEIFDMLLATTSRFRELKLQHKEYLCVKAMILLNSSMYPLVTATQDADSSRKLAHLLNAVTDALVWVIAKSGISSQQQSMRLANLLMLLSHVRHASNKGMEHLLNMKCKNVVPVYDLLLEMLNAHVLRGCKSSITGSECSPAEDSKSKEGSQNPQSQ
# ERa coact inh – blocks coactivator binding to human estrogen receptor alpha; P03372; TR-FRET ER-alpha LBD / SRC-1 peptide, estradiol-bound; inhibition, % at 25.6 µM; 86,000 compounds, 1.7% hits; AID 629; in the data active = inhibition above about 50%;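 also: 0% = receptor plus peptide control and 100% = peptide only without receptor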
# Smad3 FoxH1 inh – Smad3 (human) transcription factor binding inhibition | P84022 | TR-FRET Smad3/Dy647-FoxH1 peptide binding, europium anti-His | inhibition, % at 25 µM | 88,000 compounds, 0.29% hits;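 active = compounds that reduce the energy-transfer binding signal between the protein and its labelled peptide by more than half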;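 also: 0% = Smad3 plus labelled peptide maximal FRET and 100% = peptide-only background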
# Starred values were filed as active, the others as inactive; . = not tested or not shown.
SMILES,MRP resist rev,MRP1 act,ERa coact pot,ERb coact inh,ERa coact inh,Smad3 FoxH1 inh
O=C(COc1ccc(Br)cc1)N1CCN(C2CCCC2)CC1,12.5,7.6*,101.4,6.0,3.3,-8.0
Clc1ccccc1CNC1CN2CCC1CC2 (configuration not stated),.,-0.7,.,.,.,.
O=C(COc1ccc(Br)cc1)N1CCN(Cc2c[nH]c3ccccc23)CC1,-19.5,-1.6,90.7,2.8,-0.2,0.7
Cc1ccc(-n2c(C)cc(/C=C3/C(=O)NC(=O)N(C)C3=O)c2C)cc1,.,-1.1,.,.,.,.
Cc1ccc2nc3c(cc2c1)CC1(C(=O)N(C)C(=O)N(C)C1=O)C1CCCCN31 (configuration not stated),-15.7,5.8*,91.7,3.8,7.2,9.1
c1ccc2c(c1)Sc1ccccc1N2C[C@H]1CN2CCC1CC2,.,.,.,.,.,77.4*
COc1cccc2c1C(=O)c1c(O)c3c(c(O)c1C2=O)C[C@](O)(/C(C)=N/O)C[C@@H]3O[C@@H]1C[C@H](N)[C@@H](O)[C@H](C)O1,.,.,.,.,.,12.5
CO[C@@H]([CH2][Hg][n]1cnc2c1c(=O)n(C)c(=O)n2C)CN1C(=O)c2ccccc2S1(=O)=O,.,.,.,.,.,63.6*
C[C@@H]1CC[C@@H]2N(C1)C[C@@H]1[C@](O)([C@H](O)C[C@]3(O)[C@H]4CC[C@@H]5[C@]6(O)O[C@@]4(C[C@@]13O)[C@@]5(C)CC[C@H]6O)[C@@]2(C)O,.,.,.,.,.,1.1
Cc1cc(/C=C2/C(=O)NC(=O)N(c3ccccc3)C2=O)c(C)n1-c1ccc(F)cc1,21.4,.,109.7,42.6,51.6*,-5.9
